Consider 1 molecule from the supplement of paper PMC11001985.

Unmarked numbers belong to inactive results.

Chain of TTYH3 (lysine site: K340) (Q9C0H2 whole entry): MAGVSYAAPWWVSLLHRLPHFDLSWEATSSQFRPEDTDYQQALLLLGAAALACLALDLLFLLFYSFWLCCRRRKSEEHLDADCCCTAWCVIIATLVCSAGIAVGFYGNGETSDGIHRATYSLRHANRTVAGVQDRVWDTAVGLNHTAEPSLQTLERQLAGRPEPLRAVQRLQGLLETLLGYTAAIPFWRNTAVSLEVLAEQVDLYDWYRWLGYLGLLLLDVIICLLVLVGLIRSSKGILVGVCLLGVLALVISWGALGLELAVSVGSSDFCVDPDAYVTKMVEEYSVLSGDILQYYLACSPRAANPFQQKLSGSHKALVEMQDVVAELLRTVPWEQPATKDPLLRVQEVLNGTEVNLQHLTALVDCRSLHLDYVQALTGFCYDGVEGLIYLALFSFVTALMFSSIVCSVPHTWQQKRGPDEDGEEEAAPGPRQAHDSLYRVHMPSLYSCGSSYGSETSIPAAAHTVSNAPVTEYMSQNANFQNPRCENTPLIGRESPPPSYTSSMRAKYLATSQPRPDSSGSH

In this experiment the target is TTYH3 (lysine site: K340) (UniProt Q9C0H2). Put plainly: lysine labeling ratio R10:1 (500 µM / 50 µM probe), SILAC-ABPP in living cells; higher = lower intrinsic lysine reactivity toward the probe, active = 2 or less. The note with it: HeLa; probe concentrations 500 vs 50 µM. How it is done:
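Living HeLa cells (SILAC light/heavy) in PBS at room temperature were labeled with 50 µM versus 500 µM of the lysine-reactive, reductant-cleavable probe OPA-S-S-alkyne (SILAC labeling time not stated). Probe-modified peptides were CuAAC-biotinylated, captured on neutravidin and eluted with DTT/IAA, then quantified by LC-MS/MS. R = median peptide ratio per lysine (500/50 µM), combined over 3 forward and 3 reverse SILAC replicates. Ratios are capped at 20; R < 2 = hyper-reactive.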
`C#CCNC(=O)CCSSCCC(=O)NCCc1ccc(C=O)c(C=O)c1`: the “lysine labeling ratio R10:1” value is 2.27.
